Out of some 330,000 compounds screened, about 1,900 (0.58%) were called active. Roughly 4% stayed inconclusive and do not appear here. The list is a sample of the results. Entries with a potency or affinity are not part of this list. Unmarked numbers belong to inactive results. No stated cut-off is given here; in the data, inconclusive means inhibition above about 70% without an active follow-up result; inactive means below that.
Experiment: M. tuberculosis growth inhibition, HTS (AID 449762);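 further: bacterial growth assessed after seven days of incubation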
Settings: M. tuberculosis H37Rv growth inhibition, 7H9 media; at 25 µM; stronger effect = higher value

Row | Compound | inhibition [%]
1 | COc1cc(OC)cc(C(=O)NCC(=O)OCC(=O)N2CCc3ccccc32)c1 | 5.39
2 | Cc1cc2c(nn1)CCc1c-2no[n+]1[O-] | -1.95
3 | O=C(CN1CCN(c2nc(-c3ccccc3)cs2)CC1)Nc1ccc2c(c1)OCO2 | -7.77
4 | O=C(CN1CCN(c2ncccn2)CC1)NCc1ccc2c(c1)OCO2 | -8.33
5 | O=C1C2CC=C(Cl)CC2C(=O)N1CC1Cc2ccccc2CO1 (configuration not stated) | -2.11
6 | N#Cc1cccc(NC(=O)CCc2ccc(S(=O)(=O)N3CCOCC3)cc2)c1 | 2.35
7 | CCOc1ccc(CCNC(=O)C2CCN(c3nnc(-n4cccc4)s3)CC2)cc1 | -2
8 | CCOc1ccc2nc(N3CCCC(C(=O)NCCCN4C(C)CCCC4C)C3)sc2c1 (configuration not stated) | 6.54
9 | OCC[C@H]1C[C@@H](O)[C@H](O)[C@@]2(Cc3ccccc3CO2)O1 | -8.04
10 | O=C(CSc1nnc(Nc2ccccc2F)s1)NC(=O)CN1CCCC1=O | -10.7
11 | COc1ccc(OCc2cccc(C(=O)NN)c2)cc1 | 5.13
12 | Cc1nn(Cc2cccc(C(=O)Nn3cc([N+](=O)[O-])cn3)c2)c(C)c1[N+](=O)[O-] | 10.2
13 | CC1CCN(C(=O)Cn2nnc(-c3ccccc3)n2)CC1 | 5.98
14 | CC(C)(C)c1ccc(/C=C2/SC(N3CCCC3)=NC2=O)cc1 | 24.7
15 | Cc1ccsc1/C=C1\SC(N2CC(C)OC(C)C2)=NC1=O (configuration not stated) | 67.9
16 | O=C1N=C(N2CCCC2)S/C1=C\c1ccccc1 | 0.89
17 | Cc1ccsc1/C=C1/SC(N2CC(C)OC(C)C2)=NC1=O (configuration not stated) | 68.3
18 | COC(=O)C(CCCN1C(=O)c2ccccc2C1=O)(NC(C)=O)c1nnn(C)n1 (configuration not stated) | -2.74
19 | COC(=O)c1cccc(-c2noc(-c3ccccc3F)n2)c1 | -2.87

Row | Compound | inhibition [%]
20 | Cc1ccc(NC(=O)c2sccc2-n2cccc2)c(Cl)c1 | 4.85
21 | Cc1cccc(NC(=O)c2sccc2-n2cccc2)c1C | 6.88
22 | Cc1ccc2cc(CN(c3ccccc3C)S(=O)(=O)c3ccccc3)c(=O)[nH]c2c1 | 11.1
23 | CNC(=O)c1ccsc1NC(=O)c1ccccc1 | -14.7
24 | Nc1sccc1C(=O)c1ccccc1 | -3.41
25 | COc1ccc(CCNCC(O)COc2ccc(Cl)cc2)cc1OC (configuration not stated) | -0.15
26 | Cc1cc(OCC(O)CNC(C)(C)C)ccc1Cl (configuration not stated) | -5.73
27 | Cc1cc(C)c(OCC(=O)OCC(=O)NC2CCCCCCC2)c(C)c1 | -6.93
28 | CCN(CC)S(=O)(=O)c1ccc(C(=O)NNC2=NS(=O)(=O)c3ccccc32)cc1 | -5.34
29 | COc1ccccc1N1CCN(Cc2nc3ccsc3c(=O)[nH]2)CC1 | -2.58
30 | O=c1[nH]c(CN2CCN(c3ccccc3Cl)CC2)nc2ccsc12 | 6.57
31 | COC(=O)C1=C(c2c(C)noc2C)C[C@@H]2CC[C@H]1N2C(=O)N1CCC(C)CC1 | -12.5
32 | COc1ccc(-c2nnc(SCc3ccc(C(=O)O)cc3)n2C)cc1OC | 2.72
33 | COc1ccc(C(=O)C2CCN(C(=S)NCC3CCCO3)CC2)cc1 (configuration not stated) | 0.55
34 | CC(C)=CCC[C@](C)(O)C1CC[C@]2(C)C1[C@H](O)CC1[C@@]3(C)CC[C@H](O[C@@H]4O[C@H](CO)[C@@H](O)[C@H](O)[C@H]4O[C@@H]4O[C@H](CO)[C@@H](O)[C@H](O)[C@H]4O)C(C)(C)C3CC[C@]12C (some centres not stated) | -2.47
35 | CC(C)=CCC[C@](C)(O[C@@H]1O[C@H](CO[C@@H]2OC[C@@H](O)[C@H](O)[C@H]2O)[C@@H](O)[C@H](O)[C@H]1O)C1CC[C@]2(C)C1[C@H](O)CC1[C@@]3(C)CC[C@H](O[C@@H]4O[C@H](CO)[C@@H](O)[C@H](O)[C@H]4O)C(C)(C)C3CC[C@]12C (some centres not stated) | 1.5
36 | N#Cc1cc(Nc2c(N)nc[nH]c2=O)c([N+](=O)[O-])cc1C#N | -9.11
37 | CCc1ccccc1OCCCOc1ccc(OC)cc1 | 3.7
38 | O=C(COC(=O)c1ccc([N+](=O)[O-])s1)NCc1ccccc1 | 40.3

Row | Compound | inhibition [%]
39 | Cc1[nH]c2ccccc2c1C(=O)COC(=O)c1ccccc1O | -1.43
40 | CC(C)[C@H](NC(N)=O)C(=O)NNC(=O)COc1cccc(C(F)(F)F)c1 | -1.74
41 | CC(C)Oc1ccc(NC(N)=O)cc1 | -11.6
42 | CC(C)NC(=O)COc1ccc(OCc2ccccc2)cc1 | -4.33
43 | CCOC(=O)C(=O)Nc1ccc(OCc2ccccc2)cc1 | 62.7
44 | CCOc1ccc(NC(C)=O)cc1 | 3.93
45 | Cc1ccc(S(=O)(=O)n2nc(-n3c(C)ccc3C)c3c(F)cccc32)c2ccccc12 | 11.8
46 | O=C(N/N=C/C=C/c1ccccc1[N+](=O)[O-])c1cccs1 | -11.8
47 | O=C(N/N=C/C=C/c1ccc([N+](=O)[O-])cc1)c1cccs1 | 3.01
48 | Cc1noc(NS(=O)(=O)c2ccc(NC(=O)C(C)(C)C)cc2)c1C | 3.27
49 | C=CCNC(=O)Cc1ccc(S(=O)(=O)N2CCOCC2)s1 | -1.17
50 | COc1cc(C(C)=O)ccc1OCC(O)Cn1nc(C)c(Br)c1C (configuration not stated) | 3.09
51 | NS(=O)(=O)c1ccc(CNC(=O)c2ccc3ccccc3n2)cc1 | 7.68
52 | O=C(Cc1cn2ccsc2n1)Nc1nc2c(s1)CCCC2 | -0.56
53 | O=C(Cc1cn2ccsc2n1)Nc1nc2c(s1)CN(Cc1ccccc1)CC2 | -6
54 | COc1ccc(S(=O)(=O)Nc2c3ccccc3nc(=O)n2-c2ccccc2)cc1 | 5.16
55 | O=C1CCC(C(=O)N(Cc2cccs2)C2(C(=O)NC3CCCCC3)CCCCC2)N1 (configuration not stated) | 1.48
56 | O=C1C=C(c2ccc(Oc3ccccc3)cc2)C[C@@H](c2ccc(F)cc2)C1 | 24.8
57 | CCOc1ccc(OCCCC(=O)Nc2cc(Cl)ccc2-n2cncn2)cc1 | 9.23

From PubChem BioAssay AID449762 (Southern Research Specialized Biocontainment Screening …, 2010)
